A selection: hits, their analogues and other compounds. The true share with any hit is near 8.5%.
Sfp PPTase inh = inhibitors of Bacillus subtilis Sfp phosphopantetheinyl transferase | AID 1490 | 310,000 tested, 3.5% active | Potency, µM, actives largely listed as inhibitors | Biochemical Sfp PPTase activity, qHTS;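 also: the enzyme is Sfp with the accession as filed and its product quenches rhodamine fluorescence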
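After 15 min at room temperature with compound, 15 nM Sfp received 5 uM rhodamine-CoA plus 12.5 uM BHQ-2-ybbR (50 mM Hepes pH 7.6, 10 mM MgCl2). Rate came from the fluorescence difference over 30 min, ex 525/em 598 nm.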
ALDH1A1 inh = ALDH1A1 (human) enzyme inhibition; P00352; Purified ALDH1A1, NADH fluorescence, propionaldehyde substrate; Potency, µM (series often up to 75.3 µM), most hits filed as inhibitors; 220,000 tested, 7.3% active; active = well fitted inhibition curve with a large enough effect, not every such curve was filed as active; inconclusive = small, poorly fitted or top-dose-only effect, or another doubt; inactive = no such curve, though single readings can be large or run the other way
NPSR antagonist = neuropeptide S receptor (human) antagonism, cAMP | Q6W5P4 | CHO-NPSR cells, cAMP TR-FRET, antagonist mode | Potency, µM (titrated, usually from 38.3 µM), actives largely listed as inhibitors | 220,000 tested, 1% active; also: nearly all actives have a fitted effect of over 50% in size
RGS12 GoLoco inh = blocks human Gai1 binding to RGS12 GoLoco peptide, red readout. Gai1:RGS12 GoLoco peptide FP, rhodamine, 10 min. Potency, µM (highest dose often 61.6 µM), hits mostly inhibitors. 230,000 tested, 0.44% active. AID 880; active = well fitted inhibition curve with a large enough effect, not every such curve was filed as active; inactive = no such curve, though single readings can be large or run the other way; also: nearly all actives have a fitted effect of over 30% in size
KDM4E inh = inhibitors of human JMJD2E histone demethylase. 230,000 tested, 1.6% active. Potency, µM (titrated, usually from 57.1 µM), most hits filed as inhibitors. JMJD2E catalytic domain, FDH-coupled NADH fluorescence (FDH is formaldehyde dehydrogenase). B2RXH2; active = well fitted inhibition curve with a large enough effect, not every such curve was filed as active; inconclusive = small, poorly fitted or top-dose-only effect, or another doubt; inactive = no such curve, though single readings can be large or run the other way; also: nearly all actives have a fitted effect of over 50% in size
Target sequence (B2RXH2 1-337 limits assumed): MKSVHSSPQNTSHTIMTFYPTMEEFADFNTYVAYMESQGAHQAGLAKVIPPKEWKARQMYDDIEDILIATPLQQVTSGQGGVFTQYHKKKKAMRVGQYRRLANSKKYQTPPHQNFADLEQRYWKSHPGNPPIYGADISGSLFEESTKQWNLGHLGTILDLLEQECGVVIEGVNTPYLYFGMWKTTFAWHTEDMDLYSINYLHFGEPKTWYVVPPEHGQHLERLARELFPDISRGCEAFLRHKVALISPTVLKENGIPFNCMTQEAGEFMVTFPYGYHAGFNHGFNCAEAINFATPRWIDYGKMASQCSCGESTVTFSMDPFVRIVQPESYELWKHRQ
FBPA coupling cs = inhibits coupling enzyme system, counter-screen for aldolase hits; coupling enzyme system counterscreen, AmpLite Red fluorescence; activity change, negative = inhibition, % at 58.2 µM, hits read low; 290,000 tested, 0.67% active; AID 2472; in the data active = activity change below about -30%
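Fluorescence at 525 nm excitation and 598 nm emission measured inhibition of the coupled detection system without aldolase. Compounds (at 57.5 uM final) were preincubated 10 min at room temperature with coupling enzyme reagent before a 20 min substrate/AmpLite Red step.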
Hits are given with their value; . = inactive; ? = inconclusive; / = no result shown. Unless noted, calls follow the shape of the dose curve; as a rule, active = well fitted curve in the direction sought with a large enough effect; inconclusive = small, poorly fitted or top-dose-only effect, or another doubt; inactive = no such curve, though single readings can be large; an effect the other way counts as inactive or inconclusive.

SMILES | Sfp PPTase inh | ALDH1A1 inh | NPSR antagonist | RGS12 GoLoco inh | KDM4E inh | FBPA coupling cs
COc1ccc2c(c1)CCC1=C2NC(=S)NC1c1ccc(N(C)C)cc1 (stereo unspecified) | . | 2.8µM | . | . | ? | .
CN(C)c1ccc(C(c2nnnn2CCOC(=O)Nc2ccc(Cl)cc2)N2CCOCC2)cc1 (stereo unspecified) | . | 25.1µM | . | . | . | .
O=C(O)CSCC(=O)Nc1ccccc1SCCS(=O)(=O)c1ccc(Cl)cc1 | ? | / | / | / | / | .
O=[N+]([O-])c1ccc(O)c(/C=N/Nc2ccc(Cl)nn2)c1 | . | ? | . | . | 5.62µM | .
COc1cccc(NC(=S)NCc2ccc3c(c2)cc(C)n3C)c1 | . | . | . | . | . | .
CCC(=O)N1CCc2cc(S(=O)(=O)NCCC(=O)N3CC=C(c4ccccc4)CC3)ccc21 | . | ? | . | . | . | .
CCOC(=O)c1ccc(-c2csc(NC(=O)CN3CCC(C)CC3)n2)cc1 | . | / | / | / | / | .
Nc1nnc(-c2ccc(Cl)c(Cl)c2)s1 | . | ? | . | . | ? | .
CCc1nc(SCC(=O)c2ccc(C)c(C)c2)n[nH]1 | 79µM | ? | . | . | ? | .
Cc1ccc(SCc2[nH]nc3c2C(c2cccnc2)C(C#N)=C(N)O3)cc1 (stereo unspecified) | . | ? | . | . | . | .
CCCc1cc(C(=O)NNC(=S)Nc2cccc(C)c2)cs1 | . | 10µM | . | . | . | .
C=C(C)CSc1cc(C)c(C#N)c2nc3ccccc3n12 | 32µM | . | . | . | . | .
COc1ccc(NC(=O)CNc2cccc(C#N)c2)cc1Cl | . | ? | . | . | . | .
Cc1ccc(NC(=O)CC(=O)c2ccccc2)cc1C | . | / | / | / | / | .
COCCn1c(C)cc(/C=C2/SC(=O)N(CC(=O)N3CCCC3)C2=O)c1C | . | / | / | / | / | .
COc1cccc(/C=C2\SC(N3CCC(C)CC3)=NC2=O)c1OC | 50.1µM | / | / | / | / | .
CC(C)(CNC(=O)CO/N=C1/C=C2CCC3C(C(O)C[C@@]4(C)C3CC[C@]4(O)C(=O)CO)[C@@]2(C)CC1)C(O)C(=O)O (stereo partly specified) | . | / | / | / | / | .
O=C1N=C(N2CCN(c3cccc4ccccc34)CC2)S/C1=C/c1cccs1 | . | . | . | . | . | .
O=S(=O)(c1ccc(NC(=S)N/N=C/c2ccc(Oc3ccccc3)cc2)cc1)N1CCOCC1 | . | ? | . | . | . | .
O=C(COc1ccc2oc(-c3ccco3)cc(=O)c2c1)N1CCCCC1 | . | ? | . | . | ? | .
O=C(c1cccnc1)N1CCN(C(=O)c2ccccc2F)CC1 | . | . | . | . | . | .
COc1cc(/C=C(\C#N)C(N)=O)ccc1OS(=O)(=O)c1ccc(C)cc1 | . | 18µM | . | . | . | .
COCc1cc(C)nc(OCC(=O)N/N=C/c2ccc(O)cc2)c1C#N | . | . | . | . | . | .
O=C(OCCOc1ccccc1)c1n[nH]c2ccccc12 | . | . | . | . | . | .
COc1ccc(NC(=S)NC23CN4CN(CN(C4)C2)C3)c(OC)c1 | . | . | . | . | . | .
SMILES | Sfp PPTase inh | ALDH1A1 inh | NPSR antagonist | RGS12 GoLoco inh | KDM4E inh | FBPA coupling cs
O=C(O)c1c[nH]c(=S)n1-c1ccc(F)cc1 | 11.2µM | . | . | . | . | .
CCOC(=O)c1sc(N/N=C/c2ccccc2)nc1C | 35µM | 8.9µM | . | . | ? | .
O=C(CSc1nnc(Cc2ccccc2)o1)N1CCCc2ccccc21 | ? | 18µM | . | . | . | .
CCn1cnc2sc(C(=O)N(Cc3ccc(N(C)C)cc3)Cc3ccco3)c(C)c2c1=O | ? | 8.9µM | ? | . | . | .
COc1cc(SC#N)ccc1N=Cc1c(C)[nH]n(-c2ccc(C)c(C)c2)c1=O | . | 0.282µM | 5.01µM | . | . | .
Cc1c(N=Nc2c(-c3ccc([N+](=O)[O-])cc3)[nH]n(C(N)=S)c2=O)cccc1[N+](=O)[O-] | . | 22.4µM | . | . | . | .
CCOc1ccccc1NC(=S)NC(=O)CCCOc1ccc(Cl)cc1Cl | . | 11.2µM | . | . | . | .
CC(Cc1nnc(N)s1)c1ccccc1 (stereo unspecified) | 50µM | / | / | / | / | .
CSc1ccc(/C=C(\C#N)C(=O)NC2CCCCC2C)cc1 (stereo unspecified) | . | ? | . | . | . | .
COC(=O)c1cc2c(C(F)(F)F)nn(C)c2s1 | . | . | . | . | . | .
